From PubChem BioAssay (Tox21) come the findings set out here.

Records with an inconclusive call do not appear. Unmarked numbers belong to inactive results. Active and inactive are the calls of the source. Calls follow the shape of the full dose curve.
% is scaled to controls: 0 for no effect and ±100 for the full control effect.

Chain of Estrogen receptor (Homo sapiens) (P03372 whole entry, looked up): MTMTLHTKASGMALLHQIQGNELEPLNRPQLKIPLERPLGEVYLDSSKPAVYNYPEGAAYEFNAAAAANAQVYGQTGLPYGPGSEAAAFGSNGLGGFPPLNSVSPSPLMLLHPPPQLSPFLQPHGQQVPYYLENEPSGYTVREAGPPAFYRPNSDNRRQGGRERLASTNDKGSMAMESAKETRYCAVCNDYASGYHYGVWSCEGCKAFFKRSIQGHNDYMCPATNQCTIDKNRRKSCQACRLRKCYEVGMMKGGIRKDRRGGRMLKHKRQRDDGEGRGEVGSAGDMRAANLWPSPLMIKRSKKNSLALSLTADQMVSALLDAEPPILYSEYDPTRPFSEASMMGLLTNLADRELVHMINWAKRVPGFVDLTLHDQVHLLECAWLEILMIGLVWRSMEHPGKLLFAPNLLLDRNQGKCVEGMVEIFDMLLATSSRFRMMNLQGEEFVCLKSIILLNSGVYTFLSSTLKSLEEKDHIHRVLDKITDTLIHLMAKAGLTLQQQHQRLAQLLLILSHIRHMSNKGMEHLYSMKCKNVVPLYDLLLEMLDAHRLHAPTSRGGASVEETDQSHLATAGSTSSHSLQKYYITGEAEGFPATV

Test system in the first assay: not listed separately
As to the kind of experiment: qHTS assay to identify small molecule antagonists of the estrogen receptor alpha (ER-alpha) signaling pathway - cell viability counter screen (AID 743074).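 Also: HEK293 cells carrying ER-alpha-UAS-bla reporter stimulated with 17beta-estradiol; nearly all actives have a fitted effect of over 45% in size.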 The settings on record: ERalpha-bla HEK293 viability, CellTiter-Glo luminescence, 18 h; series mostly up to 69.4 µM; activity, negative = cytotoxicity: at the top concentration. On the technique in general: Quantitative high-throughput screening tests each substance at several concentrations.
As for `C[C@H](CN1CCCC1)C(=O)c1ccc(C(F)(F)F)cc1`, the “activity, negative = cytotoxicity” value was 13.1%.
As for `N#Cc1ccc(CC(=O)c2cccc(C(F)(F)F)c2)cc1`, the “activity, negative = cytotoxicity” value was -12.8%.
The same measure, in the same setting: in the case of `Cc1c(Nc2ncccc2C(=O)O)cccc1C(F)(F)F` it was -16.8% [at 32.6 µM]; in that of `COC(=O)c1cc(Cl)ccc1[N+](=O)[O-]`, -8.78%.
The same measure, in the same setting: in the case of `CC(C)(Cc1c[nH]c2ccccc12)NCC(O)COc1ccccc1C#N` (stereo unspecified) it was -18.1%; in that of `C=C[Si]1(C)O[Si](C)(C=C)O[Si](C)(C=C)O[Si](C)(C=C)O1` (stereo unspecified), 22.4%.
The same measure, in the same setting: in the case of `Cc1c(Cl)cccc1Nc1ccccc1C(=O)O` it was -11.6%; in that of `O=C(O)CNc1ccccc1`, -17.4%; in that of `C=C[Si](OCC)(OCC)OCC`, 11.9%.
On to `C=CC(C)(O)CC/C=C(/C)CCC=C(C)C` (stereo unspecified), for which the “activity, negative = cytotoxicity” value was 7.23%.
Same read-out and setting: the result for `Cc1nc2sccn2c(=O)c1CCN1CCC(=C(c2ccc(F)cc2)c2ccc(F)cc2)CC1` reads -21.6%; that for `CCCCC(CC)COCCC#N` (stereo unspecified), 11.3%; that for `Cc1ccc(NC(=O)c2ccc(CN3CCN(C)CC3)cc2)cc1Nc1nccc(-c2cccnc2)n1`, -13.3%.
As for `C[Si](C)(C)O[Si](C)(C)O[Si](C)(C)C`, the “activity, negative = cytotoxicity” value is -12.3%.
The same measure, in the same setting: the result for `Nc1ccccc1Nc1ccccc1` reads 6.69%; that for `CCOc1ccc2c(c1)C(C)CC(C)(C)N2` (stereo unspecified), -12.7%.
Regarding `Cc1ccc2ccccc2c1[N+](=O)[O-]`, the “activity, negative = cytotoxicity” value is 7.57%.
Turning to `O=C(O)c1ccccc1[N+](=O)[O-]`, the “activity, negative = cytotoxicity” value was -21.5%.
On the same count and under the same terms, in the case of `CC(C(=O)O)c1ccc(/C=C2\CCCCC2=O)cc1` (stereo unspecified) it was 7.56%; in that of `O=C(NC1CCN(CCc2c[nH]c3ccccc23)CC1)c1ccccc1`, 15.8%; in that of `CC(C)C[C@H](NC(=O)[C@H](Cc1ccccc1)NC(=O)c1cnccn1)B(O)O`, -24.2%.
The same measure, in the same setting: in the case of `CC(C)CCCCCCCOC(=O)c1ccc(C(=O)OCCCCCCCC(C)C)c(C(=O)OCCCCCCCC(C)C)c1` it was -14.2%; in that of `C=CC(O)CCCCC` (stereo unspecified), -11.8%.
On the same count and under the same terms, in the case of `CCCCCCCCCCCCCCCCC(=O)O` it was -10.2%; in that of `Cc1cc(C)n(CO)n1`, 1.39%.

Another assay concerns the target Estrogen receptor (Homo sapiens) (UniProt P03372). As to the kind of experiment: qHTS assay to identify small molecule agonists of the estrogen receptor alpha (ER-alpha) signaling pathway (AID 743075).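 Also: HEK293 GripTite cells with ER-alpha and UAS-driven beta-lactamase reporter.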 The settings on record: HEK293 ER-alpha-UAS-bla, beta-lactamase FRET ratio, 18 h; series mostly up to 70.1 µM; activation: at the top concentration.
On to `COC(=O)c1cc(Cl)ccc1[N+](=O)[O-]`, for which the “activation” value was -1.41%.
On to `CC1=CC(=C(c2ccc(N)cc2)c2ccc(N)cc2)C=CC1=N`, for which the Potency result was “inactive”.
Turning to `c1ccc(CCNc2nc(-c3ccccc3)cs2)cc1`, the “activation” value is -1.94%.
Take `Cc1c(Cl)cccc1Nc1ccccc1C(=O)O`: the “activation” value is -4.25%.
The same measure, in the same setting: in the case of `Cc1nc2sccn2c(=O)c1CCN1CCC(=C(c2ccc(F)cc2)c2ccc(F)cc2)CC1` it was -1.09%; in that of `Cc1ccc(NC(=O)c2ccc(CN3CCN(C)CC3)cc2)cc1Nc1nccc(-c2cccnc2)n1`, 3.14%.
On the same count and under the same terms, in the case of `O=c1c2ccccc2oc2ccccc12` it was -2.41%; in that of `Cc1ccc2ccccc2c1[N+](=O)[O-]`, -0.351%.
`CCCCCCCCS`: the “activation” value was 2.07% [at 79.1 µM].
Still for that read-out and setting: the result for `Cc1cc(C)n(CO)n1` reads -0.926%.
Still for that read-out and setting: in the case of `Oc1ccc(CCNCCCCCCNCCc2ccccc2)cc1O` it was 0.188%.
